SMILES strings stand for the structures. Where two headings read alike, the source gives them in different places.

Common to all, as to set-up: species or system human, MV4-11 + K-562 + COLO205 + SK-N-BE2 + OVCAR-8
The test system of assay [1] is ADCK1. Particulars: read-out: apparent Kd, n = 1.
Assay [2] concerns COX5A. To be noted: read-out: apparent Kd, n = 1.
Assay [3] concerns IRAK3. Particulars: read-out: apparent Kd, compound concentrations: 100 nM and 1000 nM (sheet 'Samples'), n = 1.
The test system of assay [4] is TEC. Particulars: read-out: apparent Kd, n = 1.
The subject of assay [5] is ABCD3. To be noted: read-out: apparent Kd, n = 1.
The subject of assay [6] is MTOR. To be noted: read-out: apparent Kd, n = 1.
Assay [7] deals with TNIK. Particulars: read-out: apparent Kd, compound concentrations: 100 nM and 1000 nM (sheet 'Samples'), n = 1.
For assay [8], the system named is ADRBK1. Particulars: read-out: apparent Kd; compound concentrations:100 nM and 1000 nM (sheet 'Samples'); n = 1.
Assay [9] concerns STK3. Particulars: read-out: apparent Kd, n = 1.
Assay [10] has as its system PYGL. Particulars: read-out: apparent Kd, n = 1.
Assay [11] relates to TESK1. To be noted: read-out: apparent Kd, compound concentrations: 100 nM and 1000 nM (sheet 'Samples'), n = 1.
In assay [12] the test system is PRKAG1. To be noted: read-out: apparent Kd, n = 1.
Assay [13] concerns STK16. To be noted: read-out: apparent Kd, compound concentrations: 100 nM and 1000 nM (sheet 'Samples'), n = 1.
The subject of assay [14] is MAPK8. To be noted: read-out: apparent Kd, n = 1.
The subject of assay [15] is CDK2. To be noted: read-out: apparent Kd; compound concentrations: 100 nM and 1000 nM (sheet 'Samples'), CATDS: 1.6681675288379799E-2; n = 1.
Assay [16] has as its system CDK5. To be noted: read-out: apparent Kd; compound concentrations: 100 nM and 1000 nM (sheet 'Samples'), CATDS: 2.0487115884267999E-2; n = 1.
For assay [17], the system named is LIMK2. To be noted: read-out: apparent Kd; compound concentrations: 100 nM and 1000 nM (sheet 'Samples'), CATDS: 3.5211660098846E-2; n = 1.
The subject of assay [18] is PTK2B. Particulars: read-out: apparent Kd, n = 1.
In assay [19] the test system is PTK2. Particulars: read-out: apparent Kd, n = 1.
The mark [20] stands for this setting: compound concentrations:100 nM and 1000 nM (sheet 'Samples').

On to `COc1cccc(-n2ncc3c(N/N=C/c4ccc(C(=O)NCCN(C)C)cc4)ncnc32)c1.Cl` [GW784307A], for which the potency estimated from few doses in assay [1] (compound concentrations: 100 nM and 1000 nM (sheet 'Samples'), CATDS: 3.1344375728913298E-2) is 900 nM; in assay [2] (compound concentrations: 100 nM and 1000 nM (sheet 'Samples'), CATDS: 2.84173796904106E-2) it was 1280 nM; in assay [3] (CATDS: 2.7757665118228601E-2), 1410 nM.
Turning to `Cc1ccc(O)cc1Nc1ccnc2cc(-c3ccc(CN4CCCCC4)o3)ccc12` [GW557777X], in assay [4] (compound concentrations: 100 nM and 1000 nM (sheet 'Samples'), CATDS: 1.34758228974899E-2), the potency estimated from few doses was 1040 nM.
For the compound `CS(=O)(=O)CCNCc1ccc(-c2ccc3ncnc(Nc4ccc(OCc5cccc(F)c5)c(C(F)(F)F)c4)c3c2)o1` [GW576484X], the potency estimated from few doses in assay [5] (compound concentrations: 100 nM and 1000 nM (sheet 'Samples'), CATDS: 5.3363712768055301E-2) is 1700 nM; in assay [6] (compound concentrations: 100 nM and 1000 nM (sheet 'Samples'), CATDS: 9.7740197678702595E-2), 599 nM.
`Cl.Oc1cccc(Nc2ccnc3cc(-c4ccncc4)ccc23)c1` [GW494601A]: the potency estimated from few doses in [7] (CATDS: 2.0441514499226199E-2) was 1280 nM.
In the case of `Cc1cccc(Nc2nc(NCCN)ncc2C(N)=O)c1` [GSK1292139B], in assay [7] (CATDS: 7.7542557386304695E-2), the potency estimated from few doses is 1140 nM.
For `CS(=O)(=O)Cc1ccc(Nc2nccc(-c3c(-c4cccc(NC(=O)C5CCCCC5)c4)nn4ncccc34)n2)cc1` [GSK350559A], the figures for the potency estimated from few doses in assay [5] (setting [20]), in [8] and in assay [9] (setting [20]) were 1580 nM, 1690 nM and 1920 nM, respectively.
For `COc1ccc(Nc2nccc(N3CCC(NC(=O)Nc4ccc5c(c4)OCO5)C3)n2)cc1` (centres unmarked) [GSK1379745A], the potency estimated from few doses in assay [5] (compound concentrations: 100 nM and 1000 nM (sheet 'Samples'), CATDS: 3.9996680208342399E-2) was 1500 nM; in [10] (compound concentrations: 100 nM and 1000 nM (sheet 'Samples'), CATDS: 3.8130802338003297E-2) it was 1670 nM; in [11] (CATDS: 7.4775560770701202E-2), 510 nM.
`Cl.Cl.Cl.c1ccc(Oc2ccc(Nc3ccnc4cc(-c5ccc(CN6CCNCC6)o5)ccc34)cc2)nc1.c1ccc(Oc2ccc(Nc3ccnc4cc(-c5ccc(CN6CCNCC6)o5)ccc34)cc2)nc1` [GW567142A]: the potency estimated from few doses in assay [10] (compound concentrations: 100 nM and 1000 nM (sheet 'Samples'), CATDS: 1.6934358184527699E-2) is 2080 nM; in assay [4] (compound concentrations: 100 nM and 1000 nM (sheet 'Samples'), CATDS: 1.92615538801734E-2), 1300 nM; in assay [7] (CATDS: 1.6971599300490501E-2) it was 2060 nM.
Turning to `CN1C(=O)c2ccccc2N(C)c2nc(Nc3cnn(C4CCNCC4)c3)ncc21` [XMD-17-51], the potency estimated from few doses in assay [12] (compound concentrations: 100 nM and 1000 nM (sheet 'Samples'), CATDS: 1.89897373320012E-2) is 530 nM; in assay [13] (CATDS: 1.46632885257346E-2), 1360 nM.
As for `CCc1nc(-c2cccc(N(C)S(=O)(=O)c3ccccc3)c2)c(-c2ccnc(Nc3ccc(N4CCN(C(C)=O)CC4)nc3)n2)s1` [GSK1645895A], the potency estimated from few doses in assay [5] (compound concentrations: 100 nM and 1000 nM (sheet 'Samples'), CATDS: 0.16057119825567601) was 1310 nM.
In the case of `O=C1N=C(NCCc2ccccn2)S/C1=C\c1ccc2ncccc2c1` [RO4508346-000], the potency estimated from few doses in [13] (CATDS: 6.4775104376565806E-2) was 2150 nM.
For `Nc1nc(-c2ccc3c(N)n[nH]c3c2)cc(N2CCCCC2)n1` [GSK2228768A], the potency estimated from few doses in assay [2] (setting [20]) is 1060 nM.
In the case of `COc1cc(Nc2nccc(N3CCC(NC(=O)C4COc5ccccc5O4)C3)n2)cc(OC)c1OC` (centres unmarked) [GSK1379761A], the potency estimated from few doses in assay [3] (CATDS: 0.29618099534974801) is 900 nM.
Regarding `NC(=O)c1cccc(Nc2nccc(Nc3cccc4[nH]ncc34)n2)c1` [GW782612X], the potency estimated from few doses in [3] (CATDS: 4.1377048408479999E-2) was 891 nM.
With `Cc1cccc(-c2cc(-c3c[nH]nc3-c3ccccn3)ccn2)c1` [GW679395X], the potency estimated from few doses in [5] (setting [20]) was 1200 nM; in assay [14] (setting [20]), 1610 nM; in assay [6] (setting [20]), 501 nM; in assay [4] (setting [20]), 1320 nM.
For `COc1cc(Nc2nccc(N3CCC(NC(=O)c4cccc(C#N)c4)C3)n2)cc(OC)c1OC` (centres unmarked) [GSK1379751A], in assay [3] (CATDS: 0.26615341135904602), the potency estimated from few doses is 510 nM.
For `CC(C)c1nc(-c2cccc(NS(=O)(=O)c3ccccc3)c2)c(-c2ccnc(Nc3ccc4c(c3)CN(C)CC4)n2)s1` [GSK1649598A], the potency estimated from few doses in assay [15] was 614 nM; in assay [16], 353 nM; in [17], 116 nM; in assay [11] (CATDS: 9.9245429656874704E-2) it was 24.2 nM; in assay [7] (CATDS: 1.2157872123198099E-2), 2170 nM.
For the compound `COc1ccc(-n2cnc3c(N)ncnc32)cc1` [SKF-97236], in assay [5] (compound concentrations: 100 nM and 1000 nM (sheet 'Samples'), CATDS: 0.13687794544238399), the potency estimated from few doses is 1490 nM.
Turning to `CCn1cc(-c2ccnc3[nH]c(-c4cccc(CN(C)C)c4)cc23)c(-c2ccc(NC(=O)N(C)C)cc2)n1` [GSK1070916], in assay [5] (setting [20]), the potency estimated from few doses was 1970 nM.
`COc1cc(Nc2ccnc3cc(-c4ccncc4)ccc23)cc(OC)c1OC.Cl` [GW494610A]: the potency estimated from few doses is 549 nM in assay [11] (CATDS: 2.92896642952412E-2) and 689 nM in assay [7] (CATDS: 2.73925679017063E-2).
For `O=C1N=C(NCc2cccs2)SC1Cc1ccc2ncccc2c1` (centres unmarked) [RO4629078-000], the potency estimated from few doses is 667 nM in [6] (compound concentrations: 100 nM and 1000 nM (sheet 'Samples'), CATDS: 1.0012071697909601E-2); 314 nM in assay [12] (compound concentrations: 100 nM and 1000 nM (sheet 'Samples'), CATDS: 1.42415287056141E-2); 211 nM in [18] (compound concentrations: 100 nM and 1000 nM (sheet 'Samples'), CATDS: 1.78994015869859E-2); 250 nM in [19] (compound concentrations: 100 nM and 1000 nM (sheet 'Samples'), CATDS: 1.61758600761754E-2); 1000 nM in [4] (compound concentrations: 100 nM and 1000 nM (sheet 'Samples'), CATDS: 8.6375652210939294E-3).
`CN(C)Cc1ccc(-c2ccc3c(Nc4ccc(Oc5ccccn5)cc4)ccnc3c2)o1` [GW567148X]: the potency estimated from few doses was 830 nM in [18] (compound concentrations: 100 nM and 1000 nM (sheet 'Samples'), CATDS: 2.12691468378991E-2); 850 nM in assay [19] (compound concentrations: 100 nM and 1000 nM (sheet 'Samples'), CATDS: 2.1089063317390098E-2).
As for `Nc1nc(N)c2nc(-c3ccccc3)[nH]c2n1` [SKF-12778], the potency estimated from few doses in assay [1] (setting [20]) was 1200 nM; in assay [6] (setting [20]), 400 nM; in assay [10] (setting [20]) it was 1640 nM; in [4] (setting [20]), 1160 nM.
With `Cc1cc(O)cc(C)c1/C=C/c1cncc(-c2nn[nH]n2)c1.Cl` [GW441806A], the potency estimated from few doses in assay [11] (CATDS: 4.6291633424982298E-2) is 1290 nM.
As for `Fc1cc(Cl)ccc1Nc1ccnc2cc(-c3ccc(CN4CCOCC4)o3)ccc12` [GW560109X], in [7] (CATDS: 4.94410528213204E-2), the potency estimated from few doses was 2050 nM.
As to `COc1cc2ncn(-c3cc(OCCCc4ccccc4)c(C(N)=O)s3)c2cc1OC` [GSK205189A], the potency estimated from few doses in assay [12] (setting [20]) was 1310 nM; in assay [18] (setting [20]) it was 642 nM; in assay [19] (setting [20]), 678 nM.
For the compound `Fc1ccc(-c2c(-c3ccncc3)[nH]c3nccnc23)cc1` [RO1155697-000], the potency estimated from few doses in assay [14] (setting [20]) is 1790 nM.
On to `CN1CCc2ccc(Nc3nccc(-c4c(-c5cccc(NC(=O)c6c(F)cccc6F)c5)nc5ccccn45)n3)cc2C1.Cl` [GSK1010829B], for which the potency estimated from few doses in [9] (compound concentrations: 100 nM and 1000 nM (sheet 'Samples'), CATDS: 3.0039466965453999E-2) is 2170 nM.
For the compound `CNC(=O)c1ccccc1Nc1nc(Nc2cccc(CS(C)(=O)=O)c2)ncc1C.O=CO` [GSK1520489A], the potency estimated from few doses in [3] (CATDS: 6.3642542209879499E-2) is 16.2 nM; in [14] (compound concentrations: 100 nM and 1000 nM (sheet 'Samples'), CATDS: 1.2501380881005299E-2), 517 nM; in assay [18] (compound concentrations: 100 nM and 1000 nM (sheet 'Samples'), CATDS: 2.8071916989063601E-2), 65.5 nM; in assay [19] (compound concentrations: 100 nM and 1000 nM (sheet 'Samples'), CATDS: 4.2767285410469903E-2) it was 30.2 nM; in assay [13] (CATDS: 2.3983880535388601E-2), 91.1 nM; in assay [4] (compound concentrations: 100 nM and 1000 nM (sheet 'Samples'), CATDS: 7.2078436601234794E-2), 13.5 nM.

The record behind these values is article PMC11062922 (Nature Chemical Biology, 2023).
